# B2AR arrestin = agonists driving beta-arrestin recruitment to human beta2-adrenergic receptor; beta-arrestin recruitment to beta2AR, cell-based reporter; Potency, µM (titrated, usually from 46.1 µM), for inactives: top-dose activation, usual class: activators; 330,000 tested, 0.02% active;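 also: potency is read from the fitted curve at half-maximal effect; 0% = DMSO controls and full agonism = EC100 isoproterenol or metaproterenol; nearly all actives have a fitted effect of over 65% in size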
# Target sequence (P07550 whole entry, looked up): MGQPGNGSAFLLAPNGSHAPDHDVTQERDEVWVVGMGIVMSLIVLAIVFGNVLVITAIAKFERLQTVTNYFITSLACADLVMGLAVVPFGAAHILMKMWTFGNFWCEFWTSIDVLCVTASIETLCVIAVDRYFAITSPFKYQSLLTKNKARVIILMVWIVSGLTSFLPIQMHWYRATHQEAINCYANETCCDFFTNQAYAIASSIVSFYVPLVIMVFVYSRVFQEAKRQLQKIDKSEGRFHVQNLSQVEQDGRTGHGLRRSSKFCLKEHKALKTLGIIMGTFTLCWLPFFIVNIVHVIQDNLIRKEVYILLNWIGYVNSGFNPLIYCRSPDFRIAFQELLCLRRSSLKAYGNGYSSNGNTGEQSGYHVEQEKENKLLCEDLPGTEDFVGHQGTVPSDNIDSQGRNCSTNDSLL
# uPA surface inh = inhibitors of cell surface uPA generation. cell surface uPA generation assay, qHTS. Potency, µM (titrated, usually from 38.3 µM), without a hit: at the top dose activity change, negative = inhibition, usual class: inhibitors. 330,000 tested, 0.31% active. AID 540303; active = well fitted inhibition curve with a large enough effect; inconclusive = small, poorly fitted or top-dose-only effect; inactive = no such curve, though single readings can be large or run the other way; tested in mouse RAW 264.7 cells; also: potency is read from the fitted curve at half-maximal effect; % is scaled to controls: 0 for no effect and ±100 for the full control effect; nearly all actives have a fitted effect of over 55% in size
# Giardia killer = kills Giardia lamblia; Giardia lamblia trophozoite viability; 340,000 tested, 0.15% active; activity change, % at 7.66 µM, hits read low; in the data active = activity change below about -80%; inconclusive = between about -30% and that limit;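 also: parasites exposed to compound for two days anaerobically before the ATP read; % is scaled to controls: 0 for no effect and ±100 for the full control effect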
#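 Killing of trophozoites was scored by loss of ATP luminescence after a 48 hrs anaerobic exposure to compounds at 37 deg C, using 100 cells per well.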
# ClpP mod = qHTS Assay for Activators of ClpP | ATP-dependent Clp protease proteolytic subunit (Bacillus subtilis (strain 168)), P80244 | purified B. subtilis ClpP, FRET peptide cleavage, 20 min | Potency, µM (doses to about 57.5 µM), without a hit: top-dose activity change, negative = active | 340,000 tested, 1.9% active; active = well fitted falling curve with a large enough effect; inconclusive = small, poorly fitted or top-dose-only effect; inactive = no such curve, though single readings can be large or run the other way; also: potency is read from the fitted curve at half-maximal effect; the source files actives as falling curves though it sought activators and does not explain the sign; nearly all actives have a fitted effect of over 65% in size
# Target sequence (P80244 whole entry, looked up): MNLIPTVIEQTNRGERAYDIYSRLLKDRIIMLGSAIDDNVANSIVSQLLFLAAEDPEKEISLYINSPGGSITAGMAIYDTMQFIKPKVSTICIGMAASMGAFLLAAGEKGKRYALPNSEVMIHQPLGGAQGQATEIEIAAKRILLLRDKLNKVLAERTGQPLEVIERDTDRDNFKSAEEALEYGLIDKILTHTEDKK
#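 FRET quenching reversal measured ClpP activation: 10 microg/mL B. subtilis ClpP at pH 8 with the FRET-FV decapeptide, read at 430 nm after 320 nm excitation. The 20-min minus 0-min signal was scaled between DMSO/no-enzyme wells and ADEP (5.8 microM final).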
# Mito fusion yeast = blocks mitochondrial division or promotes mitochondrial fusion | Potency, µM (top dose mostly 46.1 µM), inactives show at the highest dose growth rescue (activation), actives largely listed as activators | S. cerevisiae fusion-defective mutant growth rescue, CellTiterGlo 48 h | 320,000 tested, 0.23% active; also: potency is read from the fitted curve at half-maximal effect; % of control where 0% means no effect; nearly all actives have a fitted effect of over 45% in size
#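 Read-out: ATP-based luminescence (CellTiterGlo, 10 min ambient) reporting growth of fusion-defective ts yeast after 48 hours at 37C on glycerol/ethanol YPEG medium in the presence of compound.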
# p53 reactivation = re-activators of mutant p53 | H1299 p53-A138V BP100-luciferase reporter, luminescence, 24 h | Potency, µM (top dose mostly 92.2 µM), for the others: at the highest dose activity change, positive = activation, hits mostly activators | 320,000 tested, 0.063% active; also: potency is read from the fitted curve at half-maximal effect; % of control where 0% means no effect; nearly all actives have a fitted effect of over 45% in size
#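 H1299 (p53-null), stable ts p53-A138V + BP100-Luc; 1000 cells/well, Opti-MEM/10% FBS; cpd 4 pt, 1:5; 24 h, 37 deg C, 5% CO2; detection reagent 10 min RT; luminescence.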
# * marks the source's active call; other numbers are inactive results; ? = inconclusive; / = no result shown; ! = a repeat was not active. In the library only some 2.1% were active in any assay of this set; here they are far more common. Unless noted, calls follow the shape of the dose curve; as a rule, active = well fitted curve in the direction sought with a large enough effect; inconclusive = small, poorly fitted or top-dose-only effect, or another doubt; inactive = no such curve, though single readings can be large; an effect the other way counts as inactive or inconclusive.
SMILES,B2AR arrestin,uPA surface inh,Giardia killer,ClpP mod,Mito fusion yeast,p53 reactivation
COc1ccc2c(c1)c1c(c(=O)n(-c3cc(Cl)ccc3C)c(=O)n1CC(=O)N1CCCC1)n2C,/,/,/,4.0%,/,/
Cc1ccc2c(CC(=O)N(Cc3ccc(Cl)cc3)Cc3ccco3)coc2c1,/,/,/,-7.1%,/,/
Cc1ccc(-c2cc3nc(-c4ccccc4)cc(N)n3n2)cc1,0.2%,2.4%,-6.6,25.1µM*,6.1%,8.1%
COc1ccccc1/C=C1\SC(=S)N(NS(=O)(=O)c2ccccc2)C1=O,0.3%,0.5%,-6.3,/,26.0%,-0.9%
COc1ccc(NC(=O)Cn2c(=O)n(CCCC(=O)NCCc3ccc(C)cc3)c(=O)c3ccccc32)cc1Cl,/,/,/,-2.1%,/,/
CCCNC(C)C(=O)Nc1ccccc1C (configuration not stated),3.16µM*,-20.3%,-0.2,1.4%,-12.0%,/
COc1ccc(C2C(C(=O)Nc3ccccc3OC)=C(C)Nc3ncnn32)cc1 (configuration not stated),-0.6%,0.2%,-4.4,-2.0%,-0.6%,-8.4%
COc1ccc(NC(=O)CC2C(=O)N(Cc3ccccc3)C(=S)N2CCN2CCOCC2)cc1 (configuration not stated),0.1%,8.5%,-19.4,8.91µM*,-7.1%,-2.3%
Cc1cccc(-n2c(O)c(C=Nc3ccc(O)cc3)c3ccccc3c2=O)n1,0.1%,?,-3.8,7.08µM*,-6.3%,-17.6%
Cc1cc(Br)ccc1NC(=O)COC(=O)c1ccccc1OCC(N)=O,/,/,/,-1.9%,/,/
Cc1ncc([N+](=O)[O-])n1CCOC(=O)NC(NCc1ccccc1Cl)C(Cl)(Cl)Cl (configuration not stated),-0.3%,-10.5%,-119.1*,-14.5%,12.1%,-4.0%
O=[N+]([O-])c1cnc2ccccn12,-0.1%,1.1%,-81.7*,-1.6%,1.4%,-4.0%
Cc1csc2ncc(C(=O)NCc3ccco3)c(=O)n12,0.0%,-4.5%,5.5,20µM*,2.0%,5.3%
O=S(=O)(c1cccc(Cl)c1)N1CCN(c2nc(-c3cccs3)nc3ccccc23)CC1,/,/,11.1,14.1µM*!,/,/
CCC(CC)C(=O)Nc1cc(-c2cccc(C)c2)nn1-c1ccccc1,/,/,/,-1.1%,/,/
O=c1c(S(=O)(=O)c2ccccc2)cn(Cc2ccccc2)c2cc(N3CCOCC3)c(F)cc12,/,/,/,28.2µM*,/,/
Cn1c(=S)[nH]c2sc3c(c2c1=O)CCC(C(C)(C)C)C3 (configuration not stated),-0.4%,/,/,/,8.8%,20µM*
Cc1ccc([N+](=O)[O-])cc1N=Nc1c(-c2ccc([N+](=O)[O-])cc2)[nH]n(C(N)=S)c1=O,0.708µM*,-17.6%,6.4,-1.0%,6.7%,-5.2%
COc1ccc(NC(=O)Cn2cnc3c(oc4ccccc43)c2=O)cc1OC,/,/,/,1.2%,/,/
Cc1cc(=O)oc2cc(OCC(=O)N3CCc4ccccc4C3)ccc12,-0.6%,-3.8%,10.2,25.1µM*,7.7%,-19.0%
COc1cc2c(cc1OC)CN(C(=O)c1cccs1)CC2,-0.4%,-3.1%,-13.0,-0.3%,4.2%,8.5%
Cc1ccc(NC(=O)Cn2c(=O)n(Cc3ccc4c(c3)OCO4)c(=O)c3ccccc32)cc1,/,/,/,7.7%,/,/
CC(C)c1nc2sc3c(=O)[nH]c(=S)[nH]c3c2c2c1CCC2,0.0%,/,/,/,12.6µM*,-2.0%
CC1CCN(c2nc(-c3cccnc3)nc3scc(-c4ccccc4)c23)CC1,-0.9%,14.5%,-4.7,?,1.4%,-10.1%
CCC(Sc1nc2nccnc2c(=O)n1Cc1ccc(OC)cc1)C(=O)NC1CCCCC1 (configuration not stated),/,/,/,0.9%,/,/
SMILES,B2AR arrestin,uPA surface inh,Giardia killer,ClpP mod,Mito fusion yeast,p53 reactivation
O=C(Nc1ccc2nn(-c3ccccc3)nc2c1)c1ccco1,4.8%,0.7%,-0.8,31.6µM*,0.6%,?
Cc1ccccc1C=Nc1ccccc1C(N)=O,0.4%,-6.1%,-3.0,28.2µM*,8.5%,-2.0%
Cc1nc2cc(-c3cccs3)[nH]n2c(=O)c1C,/,0.2%,9.5,14.1µM*,/,/
CC(C)n1ncc2c(C(=O)N3CCN(c4ccccc4)CC3)cc(-c3ccccc3)nc21,-0.1%,3.8%,-17.7,-27.9%,21.2%,13.5%
Cc1ccc(-c2nc(Nc3ccc(O)cc3)c3ccccc3n2)cc1,0.3%,-9.7%,1.1,/,16.9%,9.0%
CCc1ccccc1NC(=O)Nc1cccn(Cc2ccccc2F)c1=O,0.6%,14.6%,21.2,4.1%,2.0%,-3.5%
CCC(=O)Nc1cccc(-c2ccc(N3CCN(C)CC3)nn2)c1,0.0%,?,-25.5,0.4%,-0.6%,?
C=CCN(c1ccccc1)S(=O)(=O)c1cccc(C(=O)NCC2CCCO2)c1 (configuration not stated),-1.1%,5.2%,-3.9,28.2µM*,-0.5%,17.4%
COc1cccc(CNC(C)(C)CO)c1OCc1ccc(Cl)cc1,0.1%,-4.7%,-25.3,/,0.9%,-0.1%
Cc1cc(-c2ccccc2)n2nc(-c3cccc(Br)c3)cc2n1,/,/,/,-27.4%,/,/
Cc1cc2nc(-c3cccnc3SCC(=O)NC3CC3)[nH]c2cc1C,0.2%,/,/,/,0.3%,3.8%
CC[N+]1(CC(=O)c2cccs2)CCCCC1,/,/,/,1.1%,/,/
CCOC(=O)c1nc2cc3n(c(CC(C)C)c-2c1C)CC(C)=C3C,-0.7%,-2.6%,1.2,28.2µM*,-1.1%,-0.7%
Cc1nc2cc(-c3ccc(Cl)cc3)nn2c(C)c1CCC(=O)NC(C)c1ccc2c(c1)OCCO2 (configuration not stated),-1.4%,?,-11.2,4.1%,17.8µM*,-12.3%
Cc1nc(N2CCOCC2)c2cc(-c3ccccc3)sc2n1,-1.2%,12.6%,-29.1,31.6µM*,-0.2%,-0.1%
COc1ccc(C2=Nc3ccc(OC(F)(F)F)cc3NC(c3cccnc3)=N2)cc1,/,/,/,5.2%,/,/
COc1ccc(-c2cc(=O)c3cc(OC)ccc3o2)cc1,-0.8%,1.41µM*,?,3.8%,13.1%,?
CNC(=O)c1cnn(-c2nc(-c3ccc(OC)cc3)cs2)c1C(F)(F)F,0.3%,?,-12.2,-17.5%,16.0%,3.6%
COCCSc1ncnc2c1oc1nc3c(cc12)COC(C)(C)C3,3.2%,?,5.9,-6.5%,-3.9%,9.9%
Cn1cnc(S(=O)(=O)N2CCC(C(=O)N3CCN(c4ccc(Cl)cc4)CC3)CC2)c1,/,/,/,-2.0%,/,/
CCCC(c1nnnn1CC(=O)OCC)N(Cc1cc2ccc(C)cc2[nH]c1=O)C1CCCC1 (configuration not stated),-0.6%,-6.0%,-6.5,17.8µM*,-0.4%,-0.8%
COc1ccccc1/C=C/C(=O)Nc1ccc2c(c1)OCCO2,0.1%,3.98µM*,-11.4,0.2%,15.5%,?
CS(=O)(=O)c1sc(C#N)c2c1C(=O)CC(c1ccccc1)C2 (configuration not stated),-0.8%,8.91µM*,-7.1,-4.0%,6.9%,-12.7%
N#Cc1ccc(S(=O)(=O)NCC(=O)OCC(=O)N2CCCC2=O)cc1,-0.2%,1.5%,-5.8,14.1µM*,-3.8%,-0.1%
CC1CCCCN1c1cc2c(cc1F)c(=O)c(S(=O)(=O)c1ccccc1)cn2Cc1ccccc1 (configuration not stated),/,/,/,15.8µM*,/,/
CC(C)(C)C(=O)Nc1cc2nn(-c3ccccc3)nc2cc1Cl,-0.2%,-12.5%,-92.9*,28.2µM*,2.6%,-3.6%
Cc1oc2c(c(C)cc3oc(=O)c(CC(=O)NCCc4ccccc4)c(C)c32)c1C,/,/,/,-26.4%,/,/

# Compound activity as filed in PubChem.
